From PubChem BioAssay
HepG2 tox = kills HepG2 cells in TGF-b inhibitor counter-screen. HepG2 CAGA-GFP viability, ATP luminescence, 18 h. Potency, µM (doses to about 46.1 µM), for the others: at the highest dose activity change, negative = cytotoxicity, actives largely listed as cytotoxic. hit rate 0.76% among 410,000. AID 588856
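HepG2 CAGA-GFP cells (1000/well, DMEM with 1% FBS) received compound, then TGF-beta at 500 pg/mL final, and were incubated 18 hours at 37 degrees C. Viability was read by CellTiter-Glo luminescence. Media-only wells were set as complete cell-killing and DMSO as no toxicity.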
ATXN2 expr inh = reduces ATXN2 reporter expression in HEK-293 cells. AID 1745845. HEK-293 ATXN2-luciferase reporter, luminescence, 24 h. hit rate 0.72% among 360,000. Potency, µM (top dose mostly 57 µM), inactives show at the highest dose activity change, negative = inhibition, hits mostly inhibitors; further: on the % scale 0 is the no-effect control and ±100 the full control effect; nearly all actives have a fitted effect of over 55% in size
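ATXN2-luciferase reporter cells (luciferase flanked by upstream and downstream ATXN2 gene portions) were treated 24 h at 37 °C with compounds at up to 57 uM. SteadyGlo luminescence gave expression; GF-AFC fluorescence gave viability.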
S2 tox = viability counter-screen for ATXN expression inhibitors. S2 cells (HEK-293 line with an ATXN2-luciferase reporter) viability, CellTiter-Fluor protease fluorescence, 24 h. Potency, µM (titrated, usually from 56.7 µM), usual class: cytotoxic. hit rate 0.49% among 400,000. AID 651635; further: nearly all actives have a fitted effect of over 40% in size
RORgamma inh = inhibitors of mouse ROR gamma transcriptional activity. Drosophila S2 Gal4-RORgamma UAS-luciferase reporter, 20 h. Potency, µM (titrated, usually from 53.6 µM), without a hit: at the highest dose activity change, negative = inhibition, actives largely listed as inhibitors. AID 2551. hit rate 5.4% among 310,000; further: on the % scale 0 is the no-effect control and ±100 the full control effect; nearly all actives have a fitted effect of over 60% in size
Target sequence (P51450 whole entry, looked up, the tested form may be a part): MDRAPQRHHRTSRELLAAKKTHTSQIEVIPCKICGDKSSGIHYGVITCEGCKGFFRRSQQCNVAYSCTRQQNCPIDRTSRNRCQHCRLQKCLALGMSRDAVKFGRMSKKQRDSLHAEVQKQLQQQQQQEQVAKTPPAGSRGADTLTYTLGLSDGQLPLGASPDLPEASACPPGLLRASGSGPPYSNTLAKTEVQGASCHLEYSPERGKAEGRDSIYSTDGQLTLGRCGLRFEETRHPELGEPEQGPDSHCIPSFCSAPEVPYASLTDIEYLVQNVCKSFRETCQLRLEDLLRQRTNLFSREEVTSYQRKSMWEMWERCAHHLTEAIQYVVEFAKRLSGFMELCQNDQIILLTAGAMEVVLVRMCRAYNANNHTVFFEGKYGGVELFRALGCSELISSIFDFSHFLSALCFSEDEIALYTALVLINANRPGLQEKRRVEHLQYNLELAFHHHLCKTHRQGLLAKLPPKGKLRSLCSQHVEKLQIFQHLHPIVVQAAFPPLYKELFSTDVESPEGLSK
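Compounds are pin-transferred onto Drosophila Schneider cells expressing a copper-inducible Gal4–ROR gamma transactivation domain fusion. After 1 hr, copper sulfate is added to 700 uM final; luciferase is read 20 hr later.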
Gal4-VP16 FLuc = counter-screen for ROR gamma inhibitors: Gal4-VP16 reporter. Drosophila S2 Gal4-VP16 UAS-luciferase, luminescence, 20 h. hit rate 3.5% among 310,000. AID 2546. Potency, µM (series often up to 53.6 µM), for inactives: at the highest dose activity, negative = inhibition, most hits filed as inhibitors;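 further: Gal4-VP16 expression switched on by copper sulfate through the metallothionein promoter; on the % scale 0 is the no-effect control and ±100 the full control effect; nearly all actives have a fitted effect of over 50% in size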
TGFb SMAD3 inh = TGF-b pathway inhibition | HepG2 CAGA-GFP TGF-b/SMAD3 reporter, GFP fluorescence, 18 h; TGF-beta stimulated, 500 pg/mL final | Potency, µM (doses to about 46.1 µM), for inactives: at the top dose activity, negative = inhibition, most hits filed as inhibitors | hit rate 1.2% among 410,000; further: on the % scale 0 is the no-effect control and ±100 the full control effect; nearly all actives have a fitted effect of over 65% in size
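GFP signal (ex488/em500-530) from TGF-beta-stimulated HEPG2 CAGA-GFP cells, 500 pg/mL final, 18 h at 37 degrees C in DMEM plus 1% FBS, normalized to unstimulated and DMSO-stimulated controls.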
Numbers without * were called inactive; i = inactive; u = inconclusive; x = no result given; [ ] = another dose, or the depositor's remark. Shown are actives, neighbours in structure and some others; about 6.3% of the full set was active somewhere. The call rests on the fitted dose curve; in most records, active means well fitted curve in the direction sought with a large enough effect; inconclusive means small, poorly fitted or top-dose-only effect, or another doubt; inactive means no such curve, though single readings can be large; an effect the other way counts as inactive or inconclusive. Potency means the concentration at half of the fitted maximal effect.

SMILES | HepG2 tox | ATXN2 expr inh | S2 tox | RORgamma inh | Gal4-VP16 FLuc | TGFb SMAD3 inh
COc1ccccc1N1CCN(C(c2ccc(Cl)cc2)c2nnnn2C(C)(C)C)CC1 (centres undefined) | -16% | -26% | i | -123% | 22µM* | u
COc1cc(=O)n2c(c1C(=O)NC(C)c1ccco1)CCN(C(=O)c1cc(C)cc(C)c1)CC2 (centres undefined) | x | x | i | x | x | x
CC(=O)c1ccc(NC(=S)NC(=O)c2c(Cl)c(C)nn2C)cc1 | -22% | -17% | i | u | -14% | 8%
CCc1ccccc1NC(=O)NC1CC2CCC(C1)N2Cc1cccs1 (centres undefined) | 7% | -10% | i | 17% | -6% | -8%
Clc1cccc(Nc2c3c(nc4ncnn24)CCC3)c1 | -2% | -3% | i | u | -3%[0.365 µM] | u
CCOCCCn1c(=N)c(C(=O)NCc2cccnc2)cc2c(=O)n3cc(C)ccc3nc21 | 2% | 5% | x | x | x | 0%
O=C(/C=C/c1ccccc1)CCN1CCCCC1 | 20µM* | u | u | x | x | 11µM*
Cc1ccc(C(=O)CC(=O)c2ccccc2C)c(O)c1 | -23% | 2% | x | 3.5µM* | 5.6µM* | u
N=c1ccn(Cc2c(Cl)cccc2Cl)cc1 | 11% | -20% | i | u | 10µM* | -11%
CCOC(=O)c1ccc(NC(=S)NCc2ccc(F)cc2)cc1 | -20% | x | i | x | x | u
CCn1c(N2CCN(C(=O)C34CC5CC(CC(C5)C3)C4)CC2)nc2ccccc21 | -26% | -26% | i | 13% | 2%[0.365 µM] | u
CN(C(=O)CSc1nc2ccc(NC(=O)c3cccc(F)c3)cc2s1)c1ccccc1 | -23% | u | u | x | x | -35%
CCOc1ccc(C(=O)Nc2cccc(C(=O)O)c2C)cc1Cl | 7% | u | i | -39% | 1.6µM* | u
CC(C)n1c(O)c(/C=C2\C=NN=C2c2ccccc2)sc1=S | 16µM* | 2% | i | -37% | -28% | u
CCOC(=O)c1ccccc1NC(=O)CSc1ccc(-c2ccccn2)nn1 | -8% | 3.5µM* | u | -20% | -3% | 8%
Cc1cc(C(=O)Nc2ccc(N3CCOCC3)c(Cl)c2)c(C)o1 | -42% | x | i | 3.2µM* | -24% | 6%
N#Cc1ccc2c(c1)C[C@]1(c3ccsc3)OC3=C(C(=O)OC4(CCCCC4)C3)C2O1 | x | x | x | -15%[10 µM] | -8%[10 µM] | x
S=c1[nH]nc(-c2ccc(Br)cc2)n1Cc1ccco1 | 3% | -17% | i | 1.4µM* | 2.5µM* | 2%
COc1ccc(F)c(Cn2cnc3c(cnn3C(C)(C)C)c2=O)c1Cl | 7% | x | x | x | x | 3%
O=C(N[C@H]1CCC(=O)N(CCSc2ccc(Br)cc2)CC1)OCc1ccccc1 | -37% | u | 28µM* | x | x | 7.1µM*
COc1ccc2cc(-c3cc(C(=O)OCC(=O)Nc4c(C)n(C)n(-c5ccccc5)c4=O)c4ccccc4n3)ccc2c1 | -8% | -27% | u | 7.1µM* | u | -4%
COc1ccc(C(C[N+](=O)[O-])c2c(-c3ccccc3)cc3ccccn23)c(OC)c1 (centres undefined) | 11µM* | 0% | i | u | u | 10µM*
CC(C)C[C@H]1CNC(=O)C(=O)N1CC1CCN(CCC(C)c2ccccc2)CC1 (some centres undefined) | -13% | 9% | i | x | x | -13%
N#Cc1c(N)n[nH]c1-c1cc2c([nH]1)CCCC2 | -2% | 8% | i | u | -7% | 0%
Cc1ccc(Nc2cc(C)c3ccc(O)cc3n2)cc1C | 10µM* | x | i | -3% | u | u
SMILES | HepG2 tox | ATXN2 expr inh | S2 tox | RORgamma inh | Gal4-VP16 FLuc | TGFb SMAD3 inh
O=C(NNC(=S)NC(=O)c1ccccc1Cl)c1cccc([N+](=O)[O-])c1 | -35% | -36% | i | u | u | -1%
CC(=O)Nc1cccc(C(=O)OCC(=O)NC(=O)C2CCCCC2)c1 | -15% | x | x | x | x | 3%
COc1cc(OC)c(NC(=O)N2CC=C(c3c[nH]c4ccccc34)CC2)cc1Cl | 1% | x | x | x | x | -13%
Cc1ccc(NC(=O)c2oc3ccc(S(=O)(=O)N(C)C4CCCCC4)cc3c2C)c(C)c1 | -1% | x | x | x | x | u
Cc1cc(C2C(C#N)=C(N)Oc3n[nH]c(C)c32)c(C)s1 (centres undefined) | -17% | -4% | i | 10µM* | 11µM* | u
O=C(NC1(C(F)(F)F)C(=O)Nc2c1c(=O)[nH]c(=O)n2CCc1ccccc1)c1ccc(Cl)cc1 (centres undefined) | -3% | 14% | u | x | x | -2%
O=S(=O)(c1ccc2c(c1)OCCO2)N1CCN(c2ncnc3sccc23)CC1 | -15% | u | u | u | 11µM* | u
Cc1cccc(NNC(N)=S)c1 | -3% | -4% | i | u | 10µM* | 19%
CCOc1ccccc1NC(=O)CSc1ncc(S(=O)(=O)c2ccc(C)c(C)c2)c(N)n1 | -21% | 2% | i | x | x | 8.9µM*
CCN[C@@H]1C[C@H](N)[C@@H](OC2OC(CN)=CCC2N)[C@H](O)[C@H]1O[C@H]1OC[C@](C)(O)[C@H](NC)[C@H]1O (some centres undefined) | x | -2%[0.709 µM] | i[0.575 µM] | x | x | x
CCCn1c(=N)n(CC(=O)c2ccc(Cl)cc2)c2ccccc21 | -21% | u | i | u | u | -25%
Cc1cc(C(=O)COC(=O)c2nccnc2N)c(C)n1C | 26% | u | i | 10µM* | u | 0%
Cn1cccc1CNC(=S)Nc1ccccc1Cl | -27% | -6% | i | 6.3µM* | -7% | -14%
O=C(CSc1nnc(-c2ccc3c(c2)OCO3)o1)Nc1ncc(C(F)(F)F)cc1Cl | -10% | -16%[11.3 µM] | i | 4µM* | u | -4%
O=[N+]([O-])c1ccc(Oc2cccc3cccnc23)c([N+](=O)[O-])c1 | -37% | 11% | i | 8.9µM* | u | u
COc1ccc(-c2cn(Cc3ccc4ccccc4c3)nn2)cc1 | -8% | -3% | i | -18% | -1% | -10%
CCOc1ccc(CNC(=O)CS(=O)(=O)c2cccc3nsnc23)cc1 | -6% | 3% | i | x | x | -8%
COc1ccc(NC(=S)NCCc2ccccc2)c(C)c1 | -9% | -7% | i | 6.3µM* | 4µM* | -10%
